Reference: PubChem BioAssay AID1259418 (Broad Institute, 2018)
The whole screen tested about 3,400 compounds, of which about 840 (25%) were called active. About 11% were inconclusive and are not listed. These entries were drawn from the full list. Results with a measured potency or affinity are listed apart. Unmarked numbers belong to inactive results.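 Rule for the calls: active = fitted half-maximal concentration of signal decrease at or below twice the sample's top tested concentration; inconclusive = flat curve between -70 and -30 percent, or poor fit; inactive = flat within 30 percent, signal rise, or potency above limit.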

assay: T. gondii growth inhibition with IFN-gamma, dose response, cell-based, ME49Luc, HeLa, luciferase, 72 h (AID 1259418); conditions: T. gondii ME49Luc in IFN-y HeLa, stronger effect = lower value, -100% = high-dose IFN-γ control wells; at 19.5 µM unless noted

| SMILES | max activity |
| --- | --- |
| Cc1nc(N2CCOCC2)nc2c1CCN(C(=O)C1CC1)CC2 | 58.7% |
| Clc1ccc(-n2ncc3c(NC4CCCCCCCCCCC4)ncnc32)cc1 | -21.9% [at 10 µM] |
| COC(=O)CC(=O)Nc1ccc(-c2nc(-c3ccc(C)cc3C)co2)cc1 | 87.6% |
| Cc1ccc(-c2coc(-c3ccc(NC(=O)c4ccccc4C)cc3)n2)cc1 | 104% |
| COc1cc(C(=O)Nc2ccc(-c3nc(-c4ccccc4)co3)cc2)cc(OC)c1OC | -19.1% [at 0.16 µM] |
| COc1ccccc1NC(=O)Nc1ccc(-c2nc(-c3ccc(C)cc3)co2)cc1 | -11.4% [at 0.35 µM] |
| Cc1ccccc1C(=O)Nc1ccc(-c2nc(-c3ccccc3)co2)cc1 | 95.8% [at 10 µM] |
| Cc1cc(C)c2c(=O)n(Cc3nc(-c4ccccc4Cl)oc3C)c(=O)n(-c3ccccc3)c2n1 | -23.7% [at 10 µM] |
| Cc1ccc(-c2coc(-c3ccc(NC(=O)Nc4cccc(F)c4)cc3)n2)cc1 | -17.7% [at 0.35 µM] |
| Cc1ccc(S(=O)(=O)Nc2ccc(-c3nc(-c4ccc(C)c(C)c4)co3)cc2)cc1 | 33.8% [at 10 µM] |
| Cc1oc(-c2cccc(Cl)c2)nc1Cn1nnc(-c2nc(-c3cccnc3)no2)c1C | 8.12% [at 10 µM] |
| C/C=C/c1ccc(C2[C@H]3CNC[C@@H]2N3Cc2cc(F)ccc2F)cc1 (some centres not stated) | 24.5% [at 10 µM] |
| COCCCN=C(Nc1ccc(C(=O)O)cc1)N1CCN(c2ncnc3ccccc23)CC1 | 14.9% |
| Cc1ccc(-n2ncc3c(NCCCN4CCCC4=O)ncnc32)c(C)c1 | 50% |
| CCc1ccccc1Nc1ncnc2c1cnn2-c1cccc(C)c1 | 24.1% [at 10 µM] |
| C=CCNc1ncnc2c1cnn2-c1ccc(C)cc1C | 27.6% [at 5 µM] |
| Clc1ccc(-n2ncc3c(NCCc4ccccc4)ncnc32)cc1 | 36% |
| Cc1cccc(Nc2ncnc3c2cnn3-c2ccc(C)cc2C)c1 | -13.4% [at 10 µM] |
| COc1ccc(CCNc2ncnc3c2cnn3-c2cccc(C)c2)cc1OC | 11.8% [at 1.35 µM] |
| Cc1cccc(-n2ncc3c(NCCCn4ccnc4)ncnc32)c1 | 38.7% [at 5 µM] |
| Cc1cccc(-n2ncc3c(NCCc4ccccc4)ncnc32)c1 | -21.4% [at 0.35 µM] |
| Clc1cccc(CNc2ncnc3c2cnn3-c2ccccc2)c1 | 95.5% [at 10 µM] |
| COC(=O)CC(=O)Nc1ccc(-c2nc(-c3ccccc3)co2)cc1 | 102% |
| COc1ccc(NC(=O)Nc2ccc(-c3nc(-c4ccccc4)co3)cc2)cc1Cl | 10% |
| NC(=O)CN1CCOCCOCCN(CC(N)=O)CCOCC1 | 36.3% [at 10 µM] |
| COc1ccc(-c2nc3c(s2)CN(C(=O)Nc2ccccc2C)CC3)cc1OC | -11.5% [at 0.35 µM] |

| SMILES | max activity |
| --- | --- |
| C/C=C/c1ccc(C2[C@H]3CNC[C@@H]2N3Cc2ccc3c(c2)OCO3)cc1 (some centres not stated) | 24% |
| Cc1ccc(S(=O)(=O)N2[C@@H]3CNC[C@H]2C3c2ccc(/C=C/c3ccccc3)cc2)cc1 (some centres not stated) | 32.9% [at 10 µM] |
| O=C(CCC1Nc2c3ccccc3nc(=S)n2C1=O)NC1CC1 (configuration not stated) | -17.9% [at 1.35 µM] |
| COc1cccc(-c2ccc(C3[C@H]4CNC[C@@H]3N4C(=O)NC3CCCCC3)cc2)c1 (some centres not stated) | 32.8% [at 10 µM] |
| C/C=C/c1ccc([C@H]2[C@@H](C#N)N(C(=O)NC3CCCCC3)[C@H]2CO)cc1 | -14% [at 2.35 µM] |
| COc1ccc(N2CCN(c3nc(-c4ccc(Cl)cc4)nc4ccccc34)CC2)cc1 | 25.6% |
| CCOC(=O)C1CCN(C(=O)c2ccc(-c3csc(CC)n3)cc2)CC1 | 201% [at 10 µM] |
| N#Cc1ccc(-c2ccc(C3[C@@H]4CN(S(=O)(=O)c5ccc(F)cc5)C[C@H]3N4)cc2)cc1 (some centres not stated) | 13.9% |
| COc1cccc(-c2ccc(C3[C@H]4CNC[C@@H]3N4CC3CCCCC3)cc2)c1 (some centres not stated) | 25.6% [at 10 µM] |
| C/C=C/c1ccc(C2[C@H]3CNC[C@@H]2N3S(=O)(=O)c2ccccc2C)cc1 (some centres not stated) | 50.4% |
| COc1ccccc1-c1ccc(C2[C@H]3CNC[C@@H]2N3S(=O)(=O)c2ccc(F)cc2)cc1 (some centres not stated) | 43.5% |
| CCOc1ccc(-c2nc3c(s2)CN(S(=O)(=O)Cc2ccccc2)CC3)cc1 | -19.9% [at 0.16 µM] |
| Cn1cnc(S(=O)(=O)N2C[C@@H]3N[C@H](C2)C3c2ccc(-c3ccccc3F)cc2)c1 (some centres not stated) | 25.3% [at 10 µM] |
| NC(=O)C1(N2CCCCC2)CCN(c2ncc(NC(=O)c3ccc(Cl)cc3)cc2C(=O)O)CC1 | -11.3% [at 10 µM] |
| Cc1ccc(-c2nc(CSc3nc4c(c(=O)[nH]3)CN(C(C)C)CC4)c(C)o2)cc1 | -15.7% |
| Cc1ccc(C)c(-c2coc(-c3ccc(NC(=O)Nc4ccc(F)cc4F)cc3)n2)c1 | -11.8% [at 2.6 µM] |
| COc1ccc(CNC(=O)CC2Nc3c4ccccc4nc(=S)n3C2=O)cc1 (configuration not stated) | 22.9% [at 0.16 µM] |
| CCc1ccc(-c2noc(-c3nnn(Cc4nc(-c5ccc(OC)cc5)oc4C)c3C)n2)cc1 | -11.2% [at 1.35 µM] |
| CCc1nc(OCC(=O)Nc2c(C)cccc2C)c2ccccc2n1 | 19.2% [at 0.35 µM] |
| Cc1ccc(C2=NC3(CCN(CC(=O)Nc4cccc(C)c4)CC3)NC2=O)cc1 | -9.18% [at 5 µM] |
| CCOc1cccc(-c2noc(-c3nnn(Cc4nc(-c5ccccc5OC)oc4C)c3C)n2)c1 | 5.65% [at 0.35 µM] |
| CCOC(=O)c1nn(Cc2ccccc2)c2c1CN(C(=O)CN1CC(c3ccccc3)CC1=O)CC2 (configuration not stated) | -5.83% [at 0.038 µM] |
| Cc1ccc2c(c1C)-n1cccc1C1(CCN(C(=O)COc3ccccc3)CC1)N2 | -7.11% [at 2.6 µM] |
| Nc1ccc(S(=O)(=O)NC(=O)c2ccccc2)cc1 | -6.84% [at 5 µM] |
| COc1cccc(CN2CCc3nc(SCc4nc(-c5ccc(C)cc5)oc4C)[nH]c(=O)c3C2)c1 | 42.8% |
| Cc1ccc(-c2coc(-c3ccc(NC(=O)C(C)(C)C)cc3)n2)c(C)c1 | 40.9% |

| SMILES | max activity |
| --- | --- |
| CCc1ccccc1NC(=O)CN1CCC2(CC1)N=C(c1ccc(F)cc1)C(=O)N2 | -11.7% [at 0.35 µM] |
| CCc1nc(OCC(=O)NCc2ccc(F)cc2)c2ccccc2n1 | -17.9% [at 0.68 µM] |
| CCc1nc(OCC(=O)Nc2cc(Cl)ccc2Cl)c2ccccc2n1 | 24.4% [at 2.6 µM] |
| Cc1nc(OCC(=O)Nc2ccc(C)c(F)c2)c2ccccc2n1 | 21.5% [at 10 µM] |
| CCc1nc(OCC(=O)NCc2ccc(C)cc2)c2ccccc2n1 | 13.9% |
| CCc1nc(OCC(=O)Nc2ccc(C)cc2Cl)c2ccccc2n1 | 18.6% [at 0.68 µM] |
| CCc1nc(OCC(=O)Nc2ccc(C)c(C)c2)c2ccccc2n1 | 17.1% [at 0.35 µM] |
| CCc1nc(OCC(=O)Nc2ccc(C)cc2)c2ccccc2n1 | 32.4% |
| CCc1ccc(NC(=O)COc2nc(CC)nc3ccccc23)cc1 | -19.6% [at 1.35 µM] |
| Cc1cccc(-c2nc(Cn3nnc(-c4nc(-c5ccccc5Cl)no4)c3C)c(C)o2)c1 | 15.3% [at 10 µM] |
| CCc1ccccc1NC(=O)Nc1ccc(-c2nc(-c3ccccc3)co2)cc1 | 13.1% [at 5 µM] |
| Cc1nc(-c2ccc(F)cc2)sc1-c1ccc(SCc2ccc(Cl)cc2)nn1 | -5.59% [at 1.35 µM] |
| COc1cccc(C(=O)Nc2ccc(-c3nc(-c4ccc(C)cc4C)co3)cc2)c1 | 37.5% |
| Cc1ccc(C)c(-c2coc(-c3ccc(NC(=O)C(C)C)cc3)n2)c1 | 14.2% |
| COc1ccccc1-c1nc(Cn2nnc(-c3nc(-c4ccc(OC(C)C)cc4)no3)c2C)c(C)o1 | -5.67% [at 1.35 µM] |
| COc1cccc(-c2nc3c(s2)CN(C(=O)Nc2ccc(OC)cc2OC)CC3)c1 | 52.4% |
| CC(C)OCCCNC(=O)CC1Nc2c3ccccc3nc(=S)n2C1=O (configuration not stated) | 19.5% [at 0.16 µM] |
| CCOc1ccc(-c2nc3c(s2)CN(S(=O)(=O)c2ccc(F)cc2)CC3)cc1 | 36.2% |
| CCc1nc(OCC(=O)N(CC)c2ccccc2)c2ccccc2n1 | 9.96% [at 10 µM] |
| CCN(C(=O)COc1nc(C)nc2ccccc12)c1ccccc1 | 18.8% [at 0.68 µM] |
| CSc1ccc(-c2noc(-c3nnn(Cc4nc(-c5cccc(Cl)c5)oc4C)c3C)n2)cc1 | 12.2% [at 0.16 µM] |
| Cc1ccc(NC(=O)CN2CCC3(CC2)N=C(c2ccc(Cl)cc2)C(=O)N3)cc1C | -6.27% [at 0.68 µM] |
| COc1ccc(-c2nc3c(s2)CN(S(=O)(=O)c2ccc(Cl)cc2)CC3)cc1 | 8.74% |
| COc1ccc(-c2nc(Cn3c(=O)c4cccnc4n(-c4ccccc4)c3=O)c(C)o2)cc1 | -4.3% [at 2.6 µM] |
| CCc1c(C)sc2c1CCN(Cc1nc(-c3ccc(C)cc3)oc1C)C2c1ccccc1 (configuration not stated) | 11.6% |
